In PubChem BioAssay (NCI):
About 83,000 compounds went through this panel and 20% of them were active in at least one assay; those are over-represented in the sample as a whole.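 The test compound was applied at a single concentration to cells in 96-well plates for 48 hours, and percent growth was recorded.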 Values without a mark were called inactive. Active and inactive are the calls of the source. The calls were made as follows: active = growth percent below 10; inactive = the rest.

How the values were obtained:
Experiment in all cases: NCI-60 one-dose screen, 48 h (100 = growth as untreated, 0 = no growth, -100 = all killed)
Details in all cases: 10 µM
[1] = tested on: HCT-15 colon
[2] = tested on: HT29 colon
[3] = tested on: SNB-75 CNS
[4] = tested on: SNB-19 CNS
[5] = tested on: U251 CNS
[6] = tested on: PC-3 prostate
[7] = tested on: SK-MEL-5 melanoma
[8] = tested on: UACC-62 melanoma
[9] = tested on: LOX IMVI melanoma
[10] = tested on: SK-MEL-28 melanoma

CCN1CCN(c2ccc(NC(=O)Nc3ccc4c(c3F)CCN4c3ccnc(C(=O)NC)c3)cc2C(F)(F)F)CC1
growth [1]: -91.1% (active)
growth [2]: -79% (active)
growth [3]: -80.8% (active)
growth [4]: -84.3% (active)
growth [5]: -93.8% (active)
growth [6]: 23.4%
growth [7]: -100% (active)
growth [8]: 95.8%
growth [9]: -99.9% (active)
growth [10]: -83.6% (active)

COc1ccc(-c2cc(-c3cc(C(=O)c4ccc(Br)cc4)n4ccc(C)cc34)nc(N)c2C#N)cc1
growth [1]: 89.6%
growth [2]: 77.4%
growth [3]: 108%
growth [4]: 91.3%
growth [5]: 64.7%
growth [6]: 89.4%
growth [7]: 87.5%
growth [8]: 81.2%
growth [9]: 54.6%
growth [10]: 69.6%

C#CCNC(=O)[C@]12CCC(C)(C)C[C@H]1C1=CC[C@@H]3[C@@](C)(CCC#N)[C@H](C(=C)C)CC[C@@]3(C)[C@]1(C)CC2
growth [1]: 33.2%
growth [2]: 48.9%
growth [3]: 82.5%
growth [4]: 64.3%
growth [5]: 54.6%
growth [6]: 26.3%
growth [7]: 42.7%
growth [8]: 52.1%
growth [9]: -53.1% (active)
growth [10]: 74.6%

Cc1ccc(-c2cc(-c3cc4ccccc4nc3Cl)[nH]c(=O)n2)cc1
growth [1]: -39.8% (active)
growth [2]: -15.9% (active)
growth [3]: -17.2% (active)
growth [4]: 3.61% (active)
growth [5]: -23.5% (active)
growth [6]: 20.7%
growth [7]: 18.1%
growth [8]: 19.3%
growth [9]: -82.4% (active)
growth [10]: 43.3%

Cn1c(O)c(N=Nc2nc(-c3cc4ccccc4oc3=O)cs2)c2cc(Br)ccc21
growth [1]: 88.5%
growth [2]: 118%
growth [3]: 54.7%
growth [4]: 12.5%
growth [5]: 21.3%
growth [6]: 102%
growth [7]: 96%
growth [8]: 65%
growth [9]: 56.7%
growth [10]: 99.8%

COc1csc(/C=N/NC(=O)c2[nH]c3ccc(Br)cc3c2-c2ccccc2)c1
growth [1]: 0.545% (active)
growth [2]: -30.8% (active)
growth [3]: 4.17% (active)
growth [4]: 29.1%
growth [5]: 9.71% (active)
growth [6]: 14.9%
growth [7]: -37.2% (active)
growth [8]: 20.3%
growth [9]: 12.6%
growth [10]: 35.3%

CC(=O)c1cc(C(=O)c2ccc3c(c2)NC(=O)CO3)n2ccc3ccccc3c12
growth [1]: 71.1%
growth [2]: 56.5%
growth [3]: 114%
growth [4]: 69.6%
growth [5]: 26.5%
growth [6]: 80.3%
growth [7]: 57.6%
growth [8]: 94.7%
growth [9]: 56.5%
growth [10]: 88.4%

O=C(Nc1cccc([N+](=O)[O-])c1)Nc1cccc([N+](=O)[O-])c1
growth [1]: 62.7%
growth [2]: 87.3%
growth [3]: 90.5%
growth [4]: 81.7%
growth [5]: 88.7%
growth [6]: 52%
growth [7]: 69.6%
growth [8]: 68.5%
growth [9]: 87.7%
growth [10]: 88.7%

O=C(CSc1nnc(-c2c[nH]c3ccccc23)n1-c1ccccc1)Nc1ccc(C(=O)/C=C/c2ccc(Cl)cc2)cc1
growth [1]: 59.3%
growth [2]: 86.4%
growth [3]: 80%
growth [4]: 73.1%
growth [5]: 73.9%
growth [6]: 58.9%
growth [7]: 83.3%
growth [8]: 62.8%
growth [9]: 67.6%
growth [10]: 84.1%

CO[C@@H]1CSSC1Cn1nc(-c2ccc(Oc3ccccc3)cc2)c2c(N)ncnc21 (stereo not given in full)
growth [1]: 37.2%
growth [2]: 28.5%
growth [3]: 97.9%
growth [4]: 69.1%
growth [5]: 49.5%
growth [6]: 43.6%
growth [7]: 7.95% (active)
growth [8]: -53.9% (active)
growth [9]: 39.4%
growth [10]: -34.4% (active)

O=C1Nc2cc(-c3ccc(NC(=O)c4cccc([N+](=O)[O-])c4)cc3)ccc2/C1=C/c1ccc[nH]1
growth [1]: 55.3%
growth [2]: 102%
growth [3]: 223%
growth [4]: 94.5%
growth [5]: 99.3%
growth [6]: 66.2%
growth [7]: 104%
growth [8]: 63.7%
growth [9]: 86.9%
growth [10]: 97.1%

Cc1cc(C)cc(Oc2cccc(-c3c(C)nnn3C3CCN(CCN(C)C)CC3)n2)c1
growth [1]: 7.96% (active)
growth [2]: 11%
growth [3]: 16.7%
growth [4]: 47.7%
growth [5]: 36.5%
growth [6]: 37.7%
growth [7]: -53.4% (active)
growth [8]: 18.2%
growth [9]: 2.35% (active)
growth [10]: 19%

Cc1ccc(C(=O)NCCCNc2nc(Nc3ccc(N4CCN(C)CC4)cc3)nc3ccsc23)cc1
growth [1]: 2.1% (active)
growth [2]: 8.64% (active)
growth [3]: 71.9%
growth [4]: 71.6%
growth [5]: 18.5%
growth [6]: 37.9%
growth [7]: -15.2% (active)
growth [8]: 24.1%
growth [9]: -22.6% (active)
growth [10]: -70.3% (active)

Cc1noc2c(Cc3ccc([N+](=O)[O-])cc3)nn(CC(=O)N/N=C/c3ccc(Br)cc3)c(=O)c12
growth [1]: 94.8%
growth [2]: 86.1%
growth [3]: 104%
growth [4]: 69.6%
growth [5]: 70.4%
growth [6]: 78.1%
growth [7]: 92%
growth [8]: 80.1%
growth [9]: 52.2%
growth [10]: 96.4%

COc1cnc2c(c1)C(=O)c1c-2n(CCCNC(C)C)c(=O)c2cc(OC)c(OC)cc12
growth [1]: 34.6%
growth [2]: 10.5%
growth [3]: 70.7%
growth [4]: 25.2%
growth [5]: 30.4%
growth [6]: 48.7%
growth [7]: 47.7%
growth [8]: 18.7%
growth [9]: -88.2% (active)
growth [10]: 94%

CCOc1ccc(/C=N/NC(=O)Cn2nc(Cc3ccccc3)c3onc(C)c3c2=O)cc1
growth [1]: 63.1%
growth [2]: 42%
growth [3]: -23.7% (active)
growth [4]: -3.49% (active)
growth [5]: -21.4% (active)
growth [6]: 22.5%
growth [7]: 68.3%
growth [8]: 36.9%
growth [9]: 14.2%
growth [10]: 54.3%

COc1ccc(C2NC(=S)NC(C)=C2C(=O)OC(C)C)cc1OC (stereo not given)
growth [1]: 105%
growth [2]: 115%
growth [3]: 94.9%
growth [4]: 98.9%
growth [5]: 102%
growth [6]: 96%
growth [7]: 98.9%
growth [8]: 90.5%
growth [9]: 99.3%
growth [10]: 109%

COc1cccc2nc(Nc3ccc(F)c(NC(=O)c4ccc(CN5CCN(C)CC5)c(C(F)(F)F)c4)c3)ccc12
growth [1]: -83% (active)
growth [2]: -30.2% (active)
growth [3]: -3.82% (active)
growth [4]: -49.2% (active)
growth [5]: -42.7% (active)
growth [6]: -8.36% (active)
growth [7]: -94.9% (active)
growth [8]: -82.1% (active)
growth [9]: -100% (active)
growth [10]: -84% (active)

O=c1nc(-c2ccccc2)cc(-c2cc3ccccc3nc2Cl)[nH]1
growth [1]: -64.1% (active)
growth [2]: -42.5% (active)
growth [3]: 26.5%
growth [4]: 13%
growth [5]: -72.7% (active)
growth [6]: 31.8%
growth [7]: 62.2%
growth [8]: 35.1%
growth [9]: -87.7% (active)
growth [10]: 71.5%

N#Cc1c(Cl)nc(SCc2ccc(F)cc2)nc1-c1ccc(F)cc1
growth [1]: 87%
growth [2]: 66.6%
growth [3]: 123%
growth [4]: 98%
growth [5]: 92.8%
growth [6]: 91.1%
growth [7]: 86.2%
growth [8]: 86%
growth [9]: 90.2%
growth [10]: 104%

CCCCCc1ccc(S(=O)(=O)N(C(C)=O)c2cc(-c3csc(N(C)C(C)=O)n3)ccc2N2CCN(C)CC2)cc1
growth [1]: -89.7% (active)
growth [2]: -52.5% (active)
growth [3]: 73%
growth [4]: 32.2%
growth [5]: -36.2% (active)
growth [6]: 26.5%
growth [7]: -16% (active)
growth [8]: -88.2% (active)
growth [9]: -99.8% (active)
growth [10]: -94.3% (active)

CN1CCN(Cc2ccc(C(=O)Nc3cccc(Nc4ccc5c(O)cccc5n4)c3)cc2C(F)(F)F)CC1
growth [1]: -25.4% (active)
growth [2]: -50.8% (active)
growth [3]: 33.1%
growth [4]: -64.3% (active)
growth [5]: -35.3% (active)
growth [6]: 10.8%
growth [7]: -100% (active)
growth [8]: -79.9% (active)
growth [9]: -100% (active)
growth [10]: -95% (active)

Cc1ccc(-c2nc(Nc3ccc(C)c(S(N)(=O)=O)c3)c3ccccc3n2)cc1
growth [1]: 50.7%
growth [2]: 43.1%
growth [3]: 116%
growth [4]: 91.4%
growth [5]: 18.6%
growth [6]: 43.9%
growth [7]: 86.7%
growth [8]: 87.8%
growth [9]: 2.94% (active)
growth [10]: 113%

CC(=O)NS(=O)(=O)c1ccc(NC(=O)CSC2=NC(c3ccccc3)C(C(C)=O)=C(C)N2)cc1 (stereo not given)
growth [1]: 101%
growth [2]: 114%
growth [3]: 99%
growth [4]: 104%
growth [5]: 116%
growth [6]: 110%
growth [7]: 101%
growth [8]: 98.5%
growth [9]: 94.9%
growth [10]: 107%
